Only some compounds are listed: those with a hit (about 8.7% of all), similar ones and a draw of the others.
Pf growth 96h: Primary qHTS for delayed death inhibitors of the malarial parasite plastid, 96 hour incubation. Potency, µM (titrated, usually from 28.7 µM), for inactives: at the top dose activity change, negative = inhibition, actives largely listed as inhibitors. AID 504834, 2011. actives 6.9% (n = 320,000). P. falciparum luciferase reporter growth, 96 h
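Luminescence readout: decreased luciferase signal marks inhibited growth of reporter-expressing P. falciparum in infected red cells (2% hematocrit, 0.05% parasitemia final), exposed to compound two generations (96 h, 37 C, 5% CO2).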
Pf growth 48h: Primary qHTS for delayed death inhibitors of the malarial parasite plastid, 48 hour incubation; Potency, µM (titrated, usually from 28.7 µM), for the others: top-dose activity change, negative = inhibition, hits mostly inhibitors; P. falciparum luciferase growth in erythrocytes, 48 h; actives 5.9% (n = 310,000)
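Luminescence readout; reporter = integrated firefly luciferase in P. falciparum. RBC culture at 2% hematocrit, 0.1% parasitemia final, 37 C/5% CO2; decreased signal taken as growth inhibition.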
Vaccinia mCherry: qHTS for Stage-Specific Inhibitors of Vaccinia Orthopoxvirus: mCherry Reporter Primary qHTS; Vaccinia virus mCherry reporter infection, fluorescence; Potency, µM (series often up to 36.5 µM), for inactives: at the highest dose activity change, negative = inhibition, usual class: inhibitors; actives 0.63% (n = 310,000); AID 720579, 2013; calls by dose curve; tested in A549 cells; also: nearly all actives have a fitted effect of over 35% in size
Vaccinia Venus: qHTS for Stage-Specific Inhibitors of Vaccinia Orthopoxvirus: Venus Reporter Primary qHTS; Vaccinia virus Venus reporter expression, fluorescence; Potency, µM (doses to about 36.5 µM), without a hit: top-dose activity change, negative = inhibition, most hits filed as inhibitors; actives 0.46% (n = 330,000); AID 720580, 2013; calls by dose curve; tested in A549 cells; also: nearly all actives have a fitted effect of over 30% in size
AMA1-RON2 inh: qHTS for Inhibitors of AMA1-RON; Towards Development of Antimalarial Drug Lead: Primary Screen; Plasmodium falciparum AMA1 (3D7) - RON2 peptide interaction; AlphaScreen AMA1-biotinylated RON2 peptide binding; Potency, µM (titrated, usually from 58.2 µM), for inactives: at the top dose activity change, negative = inhibition, actives largely listed as inhibitors; actives 0.2% (n = 360,000); AID 720542, 2013;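 also: 0% = vehicle wells and -100% = peptide control; nearly all actives have a fitted effect of over 45% in size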
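AMA1 (3D7) with his tag at 25 nM final met compounds first, then biotinylated RON2 peptide at 25 nM; detection used donor plus acceptor beads, 10 µg/mL apiece, read by AlphaScreen after 30 min at room temperature.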
The depositor's hits bear a star; [ ] = another dose, or the depositor's remark. Unless noted, calls follow the shape of the dose curve; as a rule, active = well fitted curve in the direction sought with a large enough effect; inconclusive = small, poorly fitted or top-dose-only effect, or another doubt; inactive = no such curve, though single readings can be large; an effect the other way counts as inactive or inconclusive. Unless noted, % is scaled to controls: 0 for no effect and ±100 for the full control effect; potency is read from the fitted curve at half-maximal effect.

Cc1ccc(/C=C2\SC(=S)N(CCCC(=O)Nc3ccccn3)C2=O)cc1 was read as Pf growth 96h 10.4µM*, Pf growth 48h inconclusive, Vaccinia mCherry inactive, Vaccinia Venus -5.8% and AMA1-RON2 inh -0.9%.
CCOCCc1nn2c(=O)cc(COC(=O)Cc3ccccc3)nc2s1 was read as Vaccinia mCherry -7.1% and Vaccinia Venus -9.5%.
`Oc1ccc(Br)cc1-c1nc2cnccn2c1NC1CCCCC1` gave Pf growth 48h 3.29µM*, Vaccinia mCherry -8.8%, Vaccinia Venus -25.6% and AMA1-RON2 inh 19.8%.
For Cc1ccc2nc(-c3cc(NC(=O)/C=C/c4ccccc4)ccc3Cl)oc2c1 the results were Vaccinia mCherry -11.1% and Vaccinia Venus -8.6%.
CCNc1nc(C#N)nc2c1ncn2-c1cc(F)cc(F)c1 was read as Pf growth 96h inconclusive and Pf growth 48h 1.65µM*.
`CC1C/C(=N\NC(N)=S)c2cc(Cl)ccc2S1` (configuration not stated) gave Pf growth 96h 1.85µM*, Pf growth 48h inconclusive, Vaccinia mCherry inconclusive, Vaccinia Venus inconclusive and AMA1-RON2 inh 44.1%.
Screening CCOc1ccccc1NC(=O)Cn1c(=O)n(-c2ccc(C)c(C)c2)c(=O)c2oc3ccccc3c21 returned Vaccinia mCherry -18.7% and Vaccinia Venus -16.6%.
CCC(=O)N1CCc2cc(S(=O)(=O)Nc3cc(C)ccc3OC)ccc21 was read as Vaccinia mCherry -16.3% and Vaccinia Venus -6.7%.
For CCSc1ncnc2sc(C)c(C)c12 the results were Pf growth 96h 6.7%, Pf growth 48h 24.9%, Vaccinia mCherry -2.4%, Vaccinia Venus -2.4% and AMA1-RON2 inh 8.9%.
Cc1cccc(NC(=O)CN2C(=O)C(c3ccccc3)=NC23CCC(C)CC3)c1 (configuration not stated) was read as Vaccinia mCherry inactive and Vaccinia Venus -12.7%.
CCc1ccccc1NS(=O)(=O)c1ccc2[nH]cc(C(=O)NCC3CCCO3)c(=O)c2c1 (configuration not stated) was read as Vaccinia mCherry -5.6%, Vaccinia Venus -9.0% and AMA1-RON2 inh -1.8%.
`CCCCOC(=O)Cn1nnc2sc(-c3ccccc3)cc2c1=O` gave Vaccinia mCherry -6.1% and Vaccinia Venus 2.4%.
For Cc1ccccc1C1(CC(=O)N2CCCC2c2nccs2)CC(=O)N(C2CCCC2)C1=O (configuration not stated) the results were Vaccinia mCherry inactive and Vaccinia Venus -22.0%.
For COc1ccc(C2c3c(ncn(CCCO)c3=N)Oc3ccc4ccccc4c32)cc1 (configuration not stated) the results were Pf growth 96h inconclusive, Pf growth 48h 11.7µM*, Vaccinia mCherry inactive, Vaccinia Venus 0.0% and AMA1-RON2 inh -27.6%.
Screening COC(=O)c1cc(NC(=O)c2cc(-c3ccc(C(F)(F)F)cc3)oc2C(F)(F)F)ccc1N1CCOCC1 returned Pf growth 96h 1.47µM*, Pf growth 48h 2.08µM*, Vaccinia mCherry -17.1%, Vaccinia Venus -14.1% and AMA1-RON2 inh -22.2%.
`FC(F)(F)c1cnc(N2CCCN(C(=S)Nc3ccccc3)CC2)c(Cl)c1` gave Pf growth 96h 1.85µM*, Pf growth 48h 1.65µM*, Vaccinia mCherry inconclusive, Vaccinia Venus -5.8%[7.34 µM] and AMA1-RON2 inh 6.9%.
`O=S(=O)(c1ccc(OCC(O)CN2CCC(Cc3ccccc3)CC2)cc1)N1CCOCC1` (configuration not stated) gave Pf growth 96h inconclusive, Pf growth 48h 11.7µM*, Vaccinia mCherry inactive, Vaccinia Venus -17.5% and AMA1-RON2 inh -0.5%.
`Cc1cccc(C(=O)c2c(N)sc3c2CCC(C)C3)c1` (configuration not stated) gave Pf growth 96h inconclusive, Pf growth 48h 27.8%, Vaccinia mCherry -9.2%, Vaccinia Venus -16.1% and AMA1-RON2 inh -13.7%.
`CC(C)C(C)NC(=O)CSc1ccc(S(=O)(=O)N2CCOCC2)cn1` (configuration not stated) gave Pf growth 96h -6.9%, Pf growth 48h -8.2% and AMA1-RON2 inh 14.9%.
For O=C(C1=C(O)C(=O)N(CCc2ccccc2)C1c1cccnc1)c1ccco1 (configuration not stated) the results were Pf growth 96h -4.6%, Pf growth 48h 6.57µM*, Vaccinia mCherry -3.1%, Vaccinia Venus 2.4% and AMA1-RON2 inh 2.1%.
COc1cnc(N(C)C)nc1Sc1ccc(Cl)cc1 was read as Pf growth 96h 61.2%, Pf growth 48h -16.5%, Vaccinia mCherry inactive, Vaccinia Venus 3.0% and AMA1-RON2 inh -15.3%.
`CC(C)Cn1c(C(C)C)nc([N+](=O)[O-])c1S(=O)(=O)c1ccc(F)cc1` gave Pf growth 96h inconclusive, Pf growth 48h 10.4µM* and AMA1-RON2 inh -17.5%.
Screening COc1cc(CN2CCOc3ccc(CN4CCC(O)(c5cccnc5)CC4)cc3C2)ccc1F returned Vaccinia mCherry -13.4% and Vaccinia Venus -1.1%.
`COc1ccc(C2CC(=O)c3sc(N)nc3C2)cc1` (configuration not stated) gave Pf growth 96h 2.62µM*, Pf growth 48h 2.94µM*, Vaccinia mCherry inactive, Vaccinia Venus -8.6% and AMA1-RON2 inh -24.1%.
For O=C1Nc2ccccc2C12NCCc1c2[nH]c2ccccc12 (configuration not stated) the results were Pf growth 48h 6.57µM* and AMA1-RON2 inh -2.8%.
Cc1ccc(S(=O)(=O)Cn2nnnc2CN2CCOCC2)cc1 was read as Pf growth 96h -9.0%, Pf growth 48h -20.1%, Vaccinia mCherry inactive, Vaccinia Venus -21.3% and AMA1-RON2 inh -0.5%.
For CC(=O)Nc1ccc(Nc2cc(C(C)C)nc3c(-c4ccccc4)c(C)nn23)cc1 the results were Pf growth 96h 13.1µM*, Pf growth 48h inconclusive and AMA1-RON2 inh 88.4%.

Assay outcomes from PubChem BioAssay.
